Measurements from PubChem BioAssay (NCATS).
Activity calls are given as the source filed them. No stated cut-off is given here; in the data, active means potency below about 10 µM; inactive means the rest.

These compounds were tested against Lysosomal acid glucosylceramidase (Homo sapiens) (UniProt P04062) (assay: Glucocerebrosidase-p2 (AID 348)). Details: purified GBA, blue fluorogenic substrate, 40 min.
Method in brief: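 Normal human glucocerebrosidase (0.2 nM) with blue fluorogenic substrate (80 uM final) in citrate/phosphate pH 5.9 with 10mM sodium taurocholate, 0.01% tween-20; 40 min RT, NaOH/glycine stop; fluorescence Ex 365/Em 440; AC50 from a titration from 0.6 nM upwards.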
Potency means the concentration at half of the fitted maximal effect.

Lysosomal acid glucosylceramidase (Homo sapiens), sequence (P04062 whole entry, looked up): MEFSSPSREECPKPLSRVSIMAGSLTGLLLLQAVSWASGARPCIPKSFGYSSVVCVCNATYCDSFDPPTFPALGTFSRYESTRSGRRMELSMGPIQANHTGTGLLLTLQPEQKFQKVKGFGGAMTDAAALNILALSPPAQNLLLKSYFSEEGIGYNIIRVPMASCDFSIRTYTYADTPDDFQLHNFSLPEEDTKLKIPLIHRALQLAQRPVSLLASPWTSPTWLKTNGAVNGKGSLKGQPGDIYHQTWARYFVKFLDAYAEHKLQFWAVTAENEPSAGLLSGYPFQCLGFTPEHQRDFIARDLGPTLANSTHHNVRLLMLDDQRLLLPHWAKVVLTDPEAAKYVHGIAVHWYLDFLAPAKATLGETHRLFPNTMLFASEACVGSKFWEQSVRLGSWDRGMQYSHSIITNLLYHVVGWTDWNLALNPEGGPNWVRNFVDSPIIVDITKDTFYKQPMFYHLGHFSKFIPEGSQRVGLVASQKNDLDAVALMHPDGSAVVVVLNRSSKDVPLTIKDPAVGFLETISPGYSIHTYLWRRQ

Potency, inactive:
COc1ccc2[nH]cc(CCNc3ncnc4ccc(-c5ccccc5OC)cc34)c2c1 > 11.4 µM
COc1cccc(Cn2c(=O)c(CCc3ccccc3)nc3cnc(N4CCN(C)CC4)nc32)c1 > 11.4 µM
O=c1cnc2cnc(OCc3ccccc3)nc2n1CCc1ccccc1 > 11.4 µM
CN1CCN(c2ncc3nc(-c4cccs4)c(=O)n(CCc4ccccc4)c3n2)CC1 > 11.4 µM
O=c1cnc2cnc(Oc3ccccc3)nc2n1Cc1cccs1 > 11.4 µM
O=C(c1cnccn1)N1CCC[C@@]2(CCN(c3cccc(-c4ccccc4)c3)C2)C1 > 11.4 µM
COc1ccc(CNc2nc(-c3cccnc3)nc3ccccc23)c(OC)c1 > 11.4 µM
O=C(c1ccco1)N1CCC2(CC1)CN(c1cccc(-c3ccccc3)c1)C2 > 11.4 µM
CN(C)c1ncc2nc(CCc3ccccc3)c(=O)n(Cc3cccs3)c2n1 > 11.4 µM
CN1CCN(c2ncc3nc(CCc4ccccc4)c(=O)n(Cc4cccs4)c3n2)CC1 > 11.4 µM
COc1ccc(Oc2ncc3nc(CCc4ccccc4)c(=O)n(CCC#N)c3n2)cc1 > 11.4 µM
CN1CCN(c2ncc3nc(-c4cn(C)c5ccccc45)c(=O)n(CCC#N)c3n2)CC1 > 11.4 µM
